Results on 14 sequences are retold here after paper PMC8384837, “Expanding the binding specificity for RNA recognition by a PUF domain”.

Residue numbers refer to the chain shown, from its start.

Holding throughout (assay): yeast three-hybrid, YBZ-1, SC-Leu-His + 0.5 mM 3-AT, 4 days
Holding throughout (conditions): tags: N-Gal4 AD-HA kept; label: inside an RPR1-promoter hybrid RNA with tandem MS2 sites; ssRNA

The target in test [1] is PUM1 PUF domain R4-SPV (Homo sapiens, UniProt Q14671 828-1176, N971S;H972P;Q975V). A digest of the protocol: (§1)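 Each repeat of the Pumilio-1 PUF domain was randomized at its three base-contacting residues, and these libraries were co-expressed from a centromeric plasmid with matching RNA elements in strain YBZ-1. After four days on SC-Leu (input) or SC-Leu-His + 0.5 mM 3-AT (selection), the repeat regions were PCR-amplified and Illumina-sequenced. The interaction score compares variant frequency between input and selection as a log change, computed in log2 with a pseudocount of 1 for absent variants.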

Test [2] has as its target PUM1 PUF domain R4-ARM (Homo sapiens, UniProt Q14671 828-1176, N971A;H972R;Q975M). The method, boiled down: as §1
Test [3] addresses PUM1 PUF domain R1-RTR (Homo sapiens, UniProt Q14671 828-1176, S863R;R864T;Q867R). The method, boiled down:
as §1

Test [4] has as its target PUM1 PUF domain R5-EVC (Homo sapiens, UniProt Q14671 828-1176, C1007E;R1008V;Q1011C). The method, boiled down: as §1
The target of test [5] is PUM1 PUF domain R5-RYR (Homo sapiens, UniProt Q14671 828-1176, C1007R;R1008Y;Q1011R). The method, boiled down: as §1
For test [6], the target named is PUM1 PUF domain R5-KYV (Homo sapiens, UniProt Q14671 828-1176, C1007K;R1008Y;Q1011V). A digest of the protocol:
as §1

Test [7] addresses PUM1 PUF domain R3-TYW (Homo sapiens, UniProt Q14671 828-1176, C935T;R936Y;Q939W). The method, boiled down:
as §1

Test [8] concerns the target T1, PUM1 PUF domain R6-RWK (Homo sapiens, UniProt Q14671 828-1176, N1043R;Y1044W;Q1047K).
T1 sequence: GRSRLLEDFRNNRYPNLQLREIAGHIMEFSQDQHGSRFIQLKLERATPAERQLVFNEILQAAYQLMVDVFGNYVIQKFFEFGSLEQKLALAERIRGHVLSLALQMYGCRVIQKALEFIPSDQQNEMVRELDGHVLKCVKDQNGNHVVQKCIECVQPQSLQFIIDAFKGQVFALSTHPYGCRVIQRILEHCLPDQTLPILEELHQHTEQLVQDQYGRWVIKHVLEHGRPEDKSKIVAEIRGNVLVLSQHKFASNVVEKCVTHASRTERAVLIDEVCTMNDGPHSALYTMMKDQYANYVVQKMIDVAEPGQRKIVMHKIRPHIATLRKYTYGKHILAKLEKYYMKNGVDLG
A digest of the protocol:
as §1

Test [9] concerns the target PUM1 PUF domain R3-EYE (Homo sapiens, UniProt Q14671 828-1176, C935E;R936Y;Q939E). A digest of the protocol: as §1
For test [10], the target named is PUM1 PUF domain R8-IWR (Homo sapiens, UniProt Q14671 828-1176, N1122I;Y1123W;Q1126R). A digest of the protocol:
as §1

The target in test [11] is PUM1 PUF domain R4-PTC (Homo sapiens, UniProt Q14671 828-1176, N971P;H972T;Q975C). The method, boiled down:
as §1

Test [12] concerns the target PUM1 PUF domain R3-CRD (Homo sapiens, UniProt Q14671 828-1176, Q939D). A digest of the protocol:
as §1

The target of test [13] is PUM1 PUF domain R4-SNY (Homo sapiens, UniProt Q14671 828-1176, N971S;H972N;Q975Y). A digest of the protocol: as §1
Test [14] deals with T2, PUM1 PUF domain R6-YRS (Homo sapiens, UniProt Q14671 828-1176, N1043Y;Y1044R;Q1047S).
T2 sequence: T1 sequence with R216Y, W217R, K220S
A digest of the protocol: as §1

Test [15] deals with PUM1 PUF domain R4-MNG (Homo sapiens, UniProt Q14671 828-1176, N971M;H972N;Q975G). The method, boiled down: as §1
The target of test [16] is PUM1 PUF domain R2-IWD (Homo sapiens, UniProt Q14671 828-1176, N899I;Y900W;Q903D). A digest of the protocol: as §1
The target of test [17] is PUM1 PUF domain R2-VFR (Homo sapiens, UniProt Q14671 828-1176, N899V;Y900F;Q903R). The method, boiled down: as §1
Test [18] concerns the target PUM1 PUF domain R2-VHP (Homo sapiens, UniProt Q14671 828-1176, N899V;Y900H;Q903P). A digest of the protocol:
as §1

In test [19] the target is PUM1 PUF domain R7-RRS (Homo sapiens, UniProt Q14671 828-1176, S1079R;N1080R;E1083S). The method, boiled down:
as §1

Test [20] has as its target PUM1 PUF domain R7-AVK (Homo sapiens, UniProt Q14671 828-1176, S1079A;N1080V;E1083K). The method, boiled down:
as §1

PUM1 PUF domain R2-VFR, sequence (Q14671 828-1176 N899V/Y900F/Q903R): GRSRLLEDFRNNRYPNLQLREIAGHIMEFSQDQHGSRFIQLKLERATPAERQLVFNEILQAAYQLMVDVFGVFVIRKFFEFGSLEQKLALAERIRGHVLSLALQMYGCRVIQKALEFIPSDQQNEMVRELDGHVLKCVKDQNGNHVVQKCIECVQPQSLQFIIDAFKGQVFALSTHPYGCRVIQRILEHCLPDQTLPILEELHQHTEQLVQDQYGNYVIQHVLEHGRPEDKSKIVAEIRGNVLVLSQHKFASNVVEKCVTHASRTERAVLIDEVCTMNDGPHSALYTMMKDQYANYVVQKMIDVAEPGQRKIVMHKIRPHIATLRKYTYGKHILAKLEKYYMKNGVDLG
PUM1 PUF domain R4-MNG, sequence (Q14671 828-1176 N971M/H972N/Q975G): as the sequence (Q14671 828-1176 N899V/Y900F/Q903R) above, with V72N, F73Y, R76Q, N144M, H145N, Q148G counted along it
PUM1 PUF domain R2-VHP, sequence (Q14671 828-1176 N899V/Y900H/Q903P): as the sequence (Q14671 828-1176 N899V/Y900F/Q903R) above, with F73H, R76P counted along it
PUM1 PUF domain R2-IWD, sequence (Q14671 828-1176 N899I/Y900W/Q903D): as the sequence (Q14671 828-1176 N899V/Y900F/Q903R) above, with V72I, F73W, R76D counted along it
PUM1 PUF domain R5-EVC, sequence (Q14671 828-1176 C1007E/R1008V/Q1011C): as the sequence (Q14671 828-1176 N899V/Y900F/Q903R) above, with V72N, F73Y, R76Q, C180E, R181V, Q184C counted along it

Regarding “GGCUAGAACUAGUGGAUCCCCCGGCGCCCGGCGGCUCGAGCCCGGGUAAGUGUAUAUAGUCUGCAUGCCGCCGGGCGCCAUGCCUGCAGGUCGACUCUAGAAAACAUG”, the values for the binding signal in test [1] and in [2] were 3.71 log2 enrichment (interaction score) and 1.47 log2 enrichment (interaction score), respectively.
For the sequence “GGCUAGAACUAGUGGAUCCCCCGGCGCCCGGCGGCUCGAGCCCGGGUAAGUGUAAAUUGUCUGCAUGCCGCCGGGCGCCAUGCCUGCAGGUCGACUCUAGAAAACAUG”, the binding signal in [3] was 2.2 log2 enrichment (interaction score).
As to “GGCUAGAACUAGUGGAUCCCCCGGCGCCCGGCGGCUCGAGCCCGGGUAAGUGUGAAUAGUCUGCAUGCCGCCGGGCGCCAUGCCUGCAGGUCGACUCUAGAAAACAUG”, the figures for the binding signal in test [4] and in [5] were 3.25 log2 enrichment (interaction score) and 2.14 log2 enrichment (interaction score), respectively.
For the sequence “GGCUAGAACUAGUGGAUCCCCCGGCGCCCGGCGGCUCGAGCCCGGGUAAGUGUUAAUAGUCUGCAUGCCGCCGGGCGCCAUGCCUGCAGGUCGACUCUAGAAAACAUG”, the binding signal is 4.47 log2 enrichment (interaction score) in test [5] and 4.52 log2 enrichment (interaction score) in [6].
Regarding “GGCUAGAACUAGUGGAUCCCCCGGCGCCCGGCGGCUCGAGCCCGGGUAAGUGUAAAUCGUCUGCAUGCCGCCGGGCGCCAUGCCUGCAGGUCGACUCUAGAAAACAUG”, the binding signal in [3] was 1.13 log2 enrichment (interaction score).
“GGCUAGAACUAGUGGAUCCCCCGGCGCCCGGCGGCUCGAGCCCGGGUAAGUGUCAAUAGUCUGCAUGCCGCCGGGCGCCAUGCCUGCAGGUCGACUCUAGAAAACAUG”: the binding signal is 4.57 log2 enrichment (interaction score) in test [5] and 5.44 log2 enrichment (interaction score) in test [6].
Take “GGCUAGAACUAGUGGAUCCCCCGGCGCCCGGCGGCUCGAGCCCGGGUAAGUGUAAAUAGUCUGCAUGCCGCCGGGCGCCAUGCCUGCAGGUCGACUCUAGAAAACAUG”: the binding signal in test [7] is 5.67 log2 enrichment (interaction score); in test [1], 1.64 log2 enrichment (interaction score); in test [5] it was 2.49 log2 enrichment (interaction score); in test [8], 6.43 log2 enrichment (interaction score); in [9], 2.67 log2 enrichment (interaction score); in test [6], 4.2 log2 enrichment (interaction score). In addition, the binding signal in test [10] is 3.98 log2 enrichment (interaction score); in test [11], 3.57 log2 enrichment (interaction score); in test [2], 4.11 log2 enrichment (interaction score); in [12], 5 log2 enrichment (interaction score); in test [13], 2.33 log2 enrichment (interaction score).
For the sequence “GGCUAGAACUAGUGGAUCCCCCGGCGCCCGGCGGCUCGAGCCCGGGUAAGUGAAAAUAGUCUGCAUGCCGCCGGGCGCCAUGCCUGCAGGUCGACUCUAGAAAACAUG”, the binding signal in test [14] was 3.7 log2 enrichment (interaction score).
In the case of “GGCUAGAACUAGUGGAUCCCCCGGCGCCCGGCGGCUCGAGCCCGGGUAAGUGUACAUAGUCUGCAUGCCGCCGGGCGCCAUGCCUGCAGGUCGACUCUAGAAAACAUG”, the binding signal was 2.1 log2 enrichment (interaction score) in test [15] and 2.37 log2 enrichment (interaction score) in test [2].
For “GGCUAGAACUAGUGGAUCCCCCGGCGCCCGGCGGCUCGAGCCCGGGUAAGUGUAAAAAGUCUGCAUGCCGCCGGGCGCCAUGCCUGCAGGUCGACUCUAGAAAACAUG”, the binding signal in [16] was 2.12 log2 enrichment (interaction score); in test [17], 5.64 log2 enrichment (interaction score); in test [18], 2.73 log2 enrichment (interaction score).
Consider “GGCUAGAACUAGUGGAUCCCCCGGCGCCCGGCGGCUCGAGCCCGGGUAAGUCUAAAUAGUCUGCAUGCCGCCGGGCGCCAUGCCUGCAGGUCGACUCUAGAAAACAUG”, for which the binding signal in [19] was 4.47 log2 enrichment (interaction score).
For “GGCUAGAACUAGUGGAUCCCCCGGCGCCCGGCGGCUCGAGCCCGGGUAAGUUUAAAUAGUCUGCAUGCCGCCGGGCGCCAUGCCUGCAGGUCGACUCUAGAAAACAUG”, the binding signal in test [19] is 4.29 log2 enrichment (interaction score); in test [20] it was 4.11 log2 enrichment (interaction score).
On to “GGCUAGAACUAGUGGAUCCCCCGGCGCCCGGCGGCUCGAGCCCGGGUAAGCGUAAAUAGUCUGCAUGCCGCCGGGCGCCAUGCCUGCAGGUCGACUCUAGAAAACAUG”, for which the binding signal in test [10] was 5.25 log2 enrichment (interaction score).
As to “GGCUAGAACUAGUGGAUCCCCCGGCGCCCGGCGGCUCGAGCCCGGGUAAGUGUAAUUAGUCUGCAUGCCGCCGGGCGCCAUGCCUGCAGGUCGACUCUAGAAAACAUG”, the results for the binding signal in test [9] and in test [12] were 5.03 log2 enrichment (interaction score) and 1.14 log2 enrichment (interaction score), respectively.
